5 molecules from PubChem BioAssay (EPA / NIEHS) can be followed below.

“And” between values parts separate entries of the source, which are not always exact repeats. Identical values can stand only once. The source holds several records for some structures; these can differ, active in one and inactive in another. The source made the active and inactive calls. The calls were made as follows: active = hit-call score of the fitted dose curve at least 0.9, where 1 is the maximum; inactive = score below 0.9.

A short description of experiment [1]: ATG_DR4_LXR_CIS: Attagene CIS-FACTORIAL HepG2 Assay for human Liver X Receptor (LXR), DR4 submotif (AID 2282929). To be noted: HepG2 Attagene DR4 cis-reporter, mRNA transcription; AC50: actives raise or lower the signal unless noted; outcome: actives raise or lower the signal unless noted. A digest of the protocol:
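After transient transfection with multiplexed cis-promoter reporter units, HepG2 cells received test chemicals for 24 h. Reporter mRNA induction, detected by fluorescence after RT-PCR and capillary electrophoresis, was scored relative to DMSO.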

Experiment [2] concerns the target Aryl hydrocarbon receptor (Homo sapiens) (UniProt P35869). Briefly: ATG_Ahr_CIS: Attagene CIS-FACTORIAL HepG2 Assay for human Aryl Hydrocarbon Receptor (Ahr) (AID 2282930). Particulars: HepG2 AhR cis-factorial reporter transcription; actives raise or lower the signal. The essentials: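 Endogenous factor activity is tracked through cis-promoter reporter units transfected into HepG2 cells. Transcript levels at 24 h are read by fluorescent RT-PCR and capillary electrophoresis, with activity in either direction scored relative to DMSO.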

A short description of experiment [3]: ATG_AP_1_CIS: Attagene CIS-FACTORIAL HepG2 Assay for human Activator Protein 1 (AP-1) (AID 2282931). To be noted: HepG2 Attagene cis-factorial AP-1 reporter mRNA; actives raise or lower the signal. A digest of the protocol: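 After 24 h incubation with test chemical, RNA from transfected HepG2 cells was reverse-transcribed, amplified, fluorescently labelled and digested before capillary electrophoresis. Reporters were driven by cis-regulatory promoters; activity fitted bidirectionally versus DMSO.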

Experiment [4] can be described thus: ATG_AP_2_CIS: Attagene CIS-FACTORIAL HepG2 Assay for human Activator Protein 2 (AP-2) (AID 2282932). Particulars: HepG2 AP-2 cis-reporter, Attagene transcription factor profiling; AC50: actives raise or lower the signal unless noted; outcome: actives raise or lower the signal unless noted. The essentials:
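Read-out: fluorescent reporter mRNA via RT-PCR and capillary electrophoresis, 24 h post-dose in transiently transfected HepG2. Endogenous factors drive cis-promoter reporters; gain or loss of signal fitted bidirectionally against DMSO.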

Experiment [5] is described as follows: ATG_BRE_CIS: Attagene CIS-FACTORIAL HepG2 Assay for human Bone Morphogenetic Protein (BMP) Response Element (BRE) (AID 2282933). To be noted: HepG2 BMP response element reporter, Attagene transcription factor profiling; actives raise or lower the signal. A digest of the protocol: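 Multiplexed cis-reporter assay, HepG2, 24 h exposure. mRNA from reporter units quantified via RT-PCR/CE; DMSO baseline; bidirectional curve fit.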

In experiment [6] the target is Transcription factor E2F1 (Homo sapiens) (UniProt Q01094). As to the kind of experiment: ATG_E2F_CIS: Attagene CIS-FACTORIAL HepG2 Assay for human E2F Transcription Factor 1 (AID 2282935). Particulars: HepG2 Attagene cis-reporter, E2F reporter RNA transcripts; actives raise or lower the signal. The essentials: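 Transient MRTU transfection of HepG2; 24 h compound exposure; RNA → oligo(dT) RT → PCR → FAM label → HpaI cut → CE fluorescence. Gain/loss of signal fit against DMSO.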

Experiment [7] is described as follows: ATG_E_Box_CIS: Attagene CIS-FACTORIAL HepG2 Assay for human Enhancer Box (E-box) (AID 2282936). To be noted: HepG2 E-box cis-reporter transcription, actives raise or lower the signal. A digest of the protocol: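 Transiently transfected HepG2, endogenous TF-driven reporters, 24 h dosing. Readout: RT-PCR plus capillary electrophoresis of fluorescent reporter fragments. Gain or loss of signal fitted bidirectionally against DMSO baseline.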

Experiment [8] is described as follows: ATG_M_61_CIS: Attagene CIS-FACTORIAL HepG2 Assay for M61 Transcription Factor (Internal Marker) (AID 2282937). To be noted: HepG2 Attagene CIS-FACTORIAL M61 internal marker reporter; actives raise or lower the signal. A digest of the protocol:
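Using transiently transfected HepG2 liver cells, reporter transcript levels were assessed 24 h post-dosing by RT-PCR and capillary electrophoresis. Changes in either direction were fitted relative to DMSO controls.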

The nature of experiment [9]: ATG_EGR_CIS: Attagene CIS-FACTORIAL HepG2 Assay for human Early Growth Response 1 (EGR1) (AID 2282938). To be noted: HepG2 Attagene CIS-FACTORIAL EGR reporter mRNA; actives raise or lower the signal. A digest of the protocol:
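Fluorescent capillary-electrophoresis signal of reporter cDNA fragments serves as read-out. HepG2 cells bear transiently transfected cis-promoter reporter units and are exposed 24 h; gain- or loss-of-signal is fitted against DMSO.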

A short description of experiment [10]: ATG_M_19_CIS: Attagene CIS-FACTORIAL HepG2 Assay for M19 Transcription Factor (Internal Marker) (AID 2282939). Particulars: HepG2 Attagene CIS-FACTORIAL M19 internal marker reporter; actives raise or lower the signal. A digest of the protocol:
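Signals come from fluorescence of labelled reporter-specific PCR fragments resolved by capillary electrophoresis, following 24 h treatment of HepG2 cells transfected with cis-promoter reporter units; activity was fitted in both directions relative to DMSO.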

A short description of experiment [11]: ATG_ERE_CIS: Attagene CIS-FACTORIAL HepG2 Assay for Estrogen Response Element (ERE) (AID 2282940). To be noted: HepG2 ERE cis-reporter, Attagene RNA transcript; actives raise or lower the signal. The essentials:
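Fluorescence of capillary-separated, FAM-labelled reporter cDNA fragments indicates reporter mRNA levels in HepG2 cells exposed to chemicals for 24 h. Transient transfection with cis-regulated units; data fitted in both directions against DMSO.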

Experiment [12] can be described thus: ATG_Ets_CIS: Attagene CIS-FACTORIAL HepG2 Assay for human Erythroblast Transformation Specific (ETS) (AID 2282941). To be noted: HepG2 ETS cis-reporter transcription; AC50: actives raise or lower the signal unless noted; outcome: actives raise or lower the signal unless noted. The essentials:
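Bidirectional fit versus DMSO of reporter mRNA signal, detected by RT-PCR and capillary electrophoresis in HepG2 cells transiently transfected with cis-element reporters and dosed 24 h.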

The target of experiment [13] is Hepatocyte nuclear factor 3-beta (Homo sapiens) (UniProt Q9Y261). As to the kind of experiment: ATG_FoxA2_CIS: Attagene CIS-FACTORIAL HepG2 Assay for human Forkhead box A2 (FOXA2) (AID 2282942). To be noted: HepG2 cis-reporter transcription factor activity, 24 h; actives raise or lower the signal. The essentials:
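Fluorescence signal of reporter cDNA fragments, separated by capillary electrophoresis, reflects endogenous transcription factor activity in transfected HepG2 after 24 h. Both increases and decreases fitted against DMSO.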

The nature of experiment [14]: ATG_FoxO_CIS: Attagene CIS-FACTORIAL HepG2 Assay for human Forkhead box O (FoxO) (AID 2282943). Particulars: HepG2 Attagene cis-reporter, FoxO element, mRNA; actives raise or lower the signal. A digest of the protocol: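 Transfected HepG2 reporter cells exposed to test chemical for 24 h; reporter RNA measured by reverse transcription, PCR and fluorescent capillary electrophoresis; curves fitted for increases and decreases against DMSO.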

Experiment [15] in a line: ATG_GATA_CIS: Attagene CIS-FACTORIAL HepG2 Assay for human GATA Binding Protein (AID 2282944). Particulars: HepG2 GATA cis-element reporter, Attagene multiplex mRNA; actives raise or lower the signal. A digest of the protocol: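 After transfecting HepG2 cells with multiple cis-regulated reporter units, chemicals are dosed for 24 h; isolated RNA undergoes RT-PCR and fluorescent labeling before capillary electrophoresis, with activity expressed against DMSO.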

Experiment [16] can be described thus: ATG_GLI_CIS: Attagene CIS-FACTORIAL HepG2 Assay for human Zinc Finger Protein GLI1 (AID 2282945). Particulars: HepG2, Attagene cis-factorial reporter mRNA, GLI element; actives raise or lower the signal. A digest of the protocol: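 Transiently transfected HepG2 cells report endogenous transcription factor activity via cis-element-driven reporter units. After 24 h compound exposure, reporter mRNA was measured by RT-PCR with capillary electrophoresis; bidirectional fitting against DMSO baseline.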

Experiment [17] in a line: ATG_ISRE_CIS: Attagene CIS-FACTORIAL HepG2 Assay for human Interferon Regulatory Factor 1 (IRF1) binding to an Interferon-Stimulated Response Element (ISRE) (AID 2282948). Particulars: HepG2 ISRE cis-reporter (Attagene), mRNA transcription readout; actives raise or lower the signal. A digest of the protocol:
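Uses HepG2 liver cells transfected with cis-regulated reporters and measures mRNA 24 h post-dosing through RT-PCR, primer-extension labelling and capillary electrophoresis, with DMSO as negative control.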

Experiment [18] deals with Retinoic acid receptor alpha (Homo sapiens) (UniProt P10276). As to the kind of experiment: ATG_DR5_RAR_CIS: Attagene CIS-FACTORIAL HepG2 Assay for human Retinoic Acid Receptor Alpha (RARE), DR5 submotif (AID 2282934).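 As to AC50: reporter responds to endogenous RAR alpha beta and gamma in HepG2 not RARA alone.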 Particulars: HepG2 Attagene cis-factorial RARE DR5 reporter, mRNA; actives raise or lower the signal. A digest of the protocol: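 After 24 h of chemical exposure, transiently transfected HepG2 cells were lysed for total RNA; the DR5-regulated reporter transcript was quantified via RT-PCR and capillary electrophoresis, with activity fitted bidirectionally against DMSO.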

The target of experiment [19] is Bile acid receptor (Homo sapiens) (UniProt Q96RI1). As to the kind of experiment: ATG_IR1_CIS: Attagene CIS-FACTORIAL HepG2 Assay for human Nuclear Receptor Subfamily 1 Group H Member 4 (NR1H4), IR1 submotif (AID 2282946). Particulars: IR1 reporter transcription, actives raise or lower the signal. A digest of the protocol: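 Fluorescence of capillary-separated, HpaI-digested RT-PCR reporter products gave IR1-element mRNA induction in HepG2 cells 24 h after dosing. Endogenous transcription factors drove the cis-regulated reporters; activity was fitted bidirectionally against DMSO.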

The nature of experiment [20]: ATG_GRE_CIS: Attagene CIS-FACTORIAL HepG2 Assay for human Glucocorticoid Response Elements (GRE) (AID 2282947). To be noted: HepG2 GRE cis-reporter, Attagene multiplex mRNA; AC50: actives raise or lower the signal unless noted; outcome: actives raise or lower the signal unless noted. A digest of the protocol:
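Read-out: fluorescent reporter-transcript fragments separated by capillary electrophoresis after RT-PCR. Transiently transfected HepG2 cells carrying cis-element-driven reporter units were dosed for 24 h; gain or loss of signal fitted against DMSO control.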

Sequence of Transcription factor E2F1 (Homo sapiens) (Q01094 whole entry, looked up): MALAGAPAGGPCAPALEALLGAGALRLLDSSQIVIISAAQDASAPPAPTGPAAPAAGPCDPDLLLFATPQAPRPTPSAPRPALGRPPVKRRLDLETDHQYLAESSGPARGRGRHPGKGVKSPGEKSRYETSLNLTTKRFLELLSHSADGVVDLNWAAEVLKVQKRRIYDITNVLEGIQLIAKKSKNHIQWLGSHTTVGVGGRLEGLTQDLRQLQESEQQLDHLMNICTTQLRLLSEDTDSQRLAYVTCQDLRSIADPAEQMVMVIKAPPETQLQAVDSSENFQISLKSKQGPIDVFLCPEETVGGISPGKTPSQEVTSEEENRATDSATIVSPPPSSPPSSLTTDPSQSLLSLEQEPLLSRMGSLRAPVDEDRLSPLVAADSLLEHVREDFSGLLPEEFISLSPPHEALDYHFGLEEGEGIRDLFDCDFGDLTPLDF
Sequence of Retinoic acid receptor alpha (Homo sapiens) (P10276 whole entry, looked up): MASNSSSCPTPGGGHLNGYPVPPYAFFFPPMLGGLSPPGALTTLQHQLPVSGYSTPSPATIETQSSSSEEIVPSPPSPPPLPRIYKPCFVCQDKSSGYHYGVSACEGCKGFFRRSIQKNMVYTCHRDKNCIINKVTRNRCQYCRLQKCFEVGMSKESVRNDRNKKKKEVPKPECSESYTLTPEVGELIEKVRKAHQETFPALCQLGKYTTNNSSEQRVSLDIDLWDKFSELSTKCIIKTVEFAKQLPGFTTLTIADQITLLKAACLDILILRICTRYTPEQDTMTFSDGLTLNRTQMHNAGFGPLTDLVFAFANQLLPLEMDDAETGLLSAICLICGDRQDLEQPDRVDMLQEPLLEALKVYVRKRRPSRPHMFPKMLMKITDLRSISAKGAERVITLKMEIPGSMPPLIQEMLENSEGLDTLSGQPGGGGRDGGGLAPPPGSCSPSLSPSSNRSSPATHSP
Sequence of Hepatocyte nuclear factor 3-beta (Homo sapiens) (Q9Y261 whole entry, looked up, the tested form may be a part): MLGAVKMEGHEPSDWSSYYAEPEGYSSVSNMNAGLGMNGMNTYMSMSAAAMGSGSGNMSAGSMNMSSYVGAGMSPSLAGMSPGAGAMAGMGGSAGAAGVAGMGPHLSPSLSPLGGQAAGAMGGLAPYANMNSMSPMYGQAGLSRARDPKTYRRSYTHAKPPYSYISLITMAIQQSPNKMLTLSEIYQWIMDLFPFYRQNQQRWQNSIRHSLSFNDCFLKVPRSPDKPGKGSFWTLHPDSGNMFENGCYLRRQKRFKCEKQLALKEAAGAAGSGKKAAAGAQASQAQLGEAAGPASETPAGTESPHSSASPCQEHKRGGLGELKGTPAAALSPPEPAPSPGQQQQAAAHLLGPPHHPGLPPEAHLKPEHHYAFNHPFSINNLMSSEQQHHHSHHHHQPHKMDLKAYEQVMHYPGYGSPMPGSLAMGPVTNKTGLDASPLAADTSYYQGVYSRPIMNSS
Sequence of Aryl hydrocarbon receptor (Homo sapiens) (P35869 whole entry, looked up): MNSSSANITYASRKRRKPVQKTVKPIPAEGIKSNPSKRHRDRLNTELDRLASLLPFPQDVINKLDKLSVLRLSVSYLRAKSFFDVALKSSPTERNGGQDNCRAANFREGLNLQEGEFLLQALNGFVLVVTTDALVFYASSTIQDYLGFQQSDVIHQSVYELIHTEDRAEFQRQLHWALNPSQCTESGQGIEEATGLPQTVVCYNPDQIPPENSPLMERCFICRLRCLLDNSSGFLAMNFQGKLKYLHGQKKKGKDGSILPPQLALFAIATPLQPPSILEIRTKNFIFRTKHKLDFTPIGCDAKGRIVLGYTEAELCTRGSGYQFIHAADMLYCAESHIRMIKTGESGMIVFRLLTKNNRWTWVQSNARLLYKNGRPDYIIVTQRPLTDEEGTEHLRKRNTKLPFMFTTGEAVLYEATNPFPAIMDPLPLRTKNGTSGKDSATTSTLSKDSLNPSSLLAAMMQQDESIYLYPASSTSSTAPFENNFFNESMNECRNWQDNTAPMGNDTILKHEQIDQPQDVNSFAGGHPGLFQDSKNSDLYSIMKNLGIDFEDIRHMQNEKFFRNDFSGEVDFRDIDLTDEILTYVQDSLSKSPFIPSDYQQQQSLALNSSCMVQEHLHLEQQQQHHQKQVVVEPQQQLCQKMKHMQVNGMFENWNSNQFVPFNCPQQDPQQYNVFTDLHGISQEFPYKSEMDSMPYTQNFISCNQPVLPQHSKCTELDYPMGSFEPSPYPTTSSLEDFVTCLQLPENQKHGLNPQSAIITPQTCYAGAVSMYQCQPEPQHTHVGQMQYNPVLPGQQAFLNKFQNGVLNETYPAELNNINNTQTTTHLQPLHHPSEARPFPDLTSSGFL
Sequence of Bile acid receptor (Homo sapiens) (Q96RI1 whole entry, looked up): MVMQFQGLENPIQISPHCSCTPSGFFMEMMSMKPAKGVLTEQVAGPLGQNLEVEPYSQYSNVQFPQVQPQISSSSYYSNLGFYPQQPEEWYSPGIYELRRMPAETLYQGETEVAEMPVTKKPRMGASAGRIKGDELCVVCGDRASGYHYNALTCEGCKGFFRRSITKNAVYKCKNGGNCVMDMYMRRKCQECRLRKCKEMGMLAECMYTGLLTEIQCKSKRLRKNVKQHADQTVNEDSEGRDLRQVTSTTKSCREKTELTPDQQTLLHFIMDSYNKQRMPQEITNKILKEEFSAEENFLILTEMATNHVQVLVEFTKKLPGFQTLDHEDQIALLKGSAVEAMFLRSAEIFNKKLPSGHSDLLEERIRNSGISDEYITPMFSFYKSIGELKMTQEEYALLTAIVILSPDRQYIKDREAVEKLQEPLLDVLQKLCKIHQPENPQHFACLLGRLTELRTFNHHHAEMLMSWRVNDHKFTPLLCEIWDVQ

The AC50 is the concentration giving half of the maximal activity seen. In the case of `NC(=NCCCCCCN=C(N)/N=C(\N)Nc1ccc(Cl)cc1)/N=C(\N)Nc1ccc(Cl)cc1`, the outcome in [1], in [2], in [3], in experiment [4], in experiment [5] and in experiment [6] was inactive. The outcome in experiment [7], in experiment [8], in [9], in experiment [10], in experiment [11] and in experiment [12] was inactive. Moreover, the molecule was called inactive in experiment [13], in experiment [14], in [15], in [16] and in [17]. Also, the AC50 in experiment [2] is 21.9 µM (active); in experiment [3], 49.5 µM (active); in experiment [4], 16.9 µM (active); in experiment [5] it was 3.85 µM (active) and 3.17 µM (active); in experiment [6] it was 48.6 µM (active); in experiment [7], 26.8 µM (active) and 23.9 µM (active). Also, the AC50 in [9] is 5.68 µM (active); in [10], 26.1 µM (active); in experiment [11], 4.6 µM (active); in experiment [12], 7.45 µM (active) and 6.93 µM (active); in experiment [14] it was 22.9 µM (active); in experiment [17], 5.9 µM (active) and 6.55 µM (active).

Take `CCCCc1ccc2ccccc2c1S(=O)(=O)O`: the molecule was called inactive in [1], in [2], in experiment [3], in [4], in experiment [5] and in [18]. Further, the outcome in experiment [6], in experiment [7], in experiment [8], in experiment [9], in experiment [10] and in [11] was inactive. The outcome in experiment [12], in experiment [13], in experiment [14], in experiment [15], in experiment [16] and in experiment [19] was inactive. The outcome in experiment [20] and in [17] was inactive.

`CC=O`: the molecule was called inactive in experiment [1], in experiment [2], in [3], in [4], in experiment [5] and in experiment [18]. Besides, the outcome in experiment [6], in experiment [7], in experiment [8], in experiment [9], in experiment [10] and in experiment [11] was inactive. In addition, the molecule was called inactive in experiment [12], in experiment [13], in experiment [14], in [15], in [16] and in experiment [19]. Further, the molecule was classed as inactive in [20] and in [17].

On to `CCc1cccc(CC)c1NC(=O)C(=O)O`, for which the outcome in experiment [1], in [2], in [3], in experiment [4], in experiment [5] and in [18] was inactive. The call in experiment [6], in [7], in [8], in [9], in experiment [10] and in [11] was inactive. In addition, the molecule was called inactive in [12], in experiment [13], in [14], in experiment [15], in [16] and in experiment [19]. For the same molecule, the call in experiment [20] and in [17] was inactive.

With `OCCN1CN(CCO)CN(CCO)C1`, the concentration at half-maximal activity (AC50) in [1] was 63.4 µM (active); in experiment [4] it was 143 µM (active); in experiment [18], 144 µM (active); in experiment [9], 173 µM (active); in experiment [16], 162 µM (active); in experiment [17], 159 µM (active). Further, the outcome in experiment [2], in experiment [3], in [5], in experiment [6], in [7] and in experiment [8] was inactive. In addition, the molecule was called inactive in [10], in [11], in [12], in experiment [13], in experiment [14] and in experiment [15]. The call in experiment [19] and in [20] was inactive.
